A word on the inhibition: it is the drop in the measured response relative to a control, in per cent.

Calls of active or inactive are those of the source.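 How the source made its calls, unless noted: active means NADPH fluorescence slope more negative than the mean of all samples by about 3 SD, 99.7% confidence; inactive means the rest.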

The values below come from PubChem BioAssay.

Assay [1] in a line: inhibitors of TNFa-induced NFkB p65 translocation, primary screen, imaging, HUVEC, MLSMR starter and 10KST1 sets (AID 438;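 active means inhibition above 20% together with a positive visual image hit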;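 further: compound added about 3h40 before a 20 min TNFalpha stimulation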;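 on inhibition: signal is the nuclear over cytoplasmic p65 intensity ratio per well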). Conditions: HUVEC TNFa-induced p65 nuclear translocation; cell count: measured here: nuclei count (cytotoxicity indicator), at 2.08 µM; inhibition: at 2 µM, stronger effect = higher value, 0% TNFa-plus-vehicle, 100% no-TNFa wells.
Assay [2] is described as follows: reduction of polyQ htt aggregates in cells – imaging, exon1htt(103Q)mCFP cells, high-content imaging, primary screen (AID 483;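 active means visual image review flags a hit and inhibition of aggregation exceeds 20%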;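 further: compound exposure lasted 3 days before fixation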;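 on nuclei count: percent of the per-plate median nuclei count of sample wells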). Conditions: exon1htt(103Q)mCFP cell line, aggregate imaging, at 2 µM; inhibition of aggregation: stronger effect = higher value; nuclei count: measured here: cell count, toxicity.
Assay [3] can be described thus: endothelial E-selectin expression blockers – imaging, HUVEC, immunofluorescence, MLSMR starter and 10KST1 sets, primary screen (AID 487;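 active means visually confirmed hit in the image check and inhibition above 20%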;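 on inhibition: signal is fraction of cell area covered by stained E-selectin grains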;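 on nuclei count: 100% = median nuclei count of all wells on the same plate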). Conditions: HUVEC TNFalpha-induced E-selectin immunofluorescence imaging, at 2 µM; inhibition: stronger effect = higher value; nuclei count: measured here: cell number, toxicity.
The target of assay [4] is Voltage-gated potassium channel subunit beta-2 (Rattus norvegicus) (UniProt P62483). As to the kind of experiment: inhibitors of rat Kvbeta2 reductase activity – biochemical, NADPH fluorescence, primary screen (AID 622;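 active means fluorescence slope higher than the sample average by over 3 SD, cut at about -0.22 in these data, passing the limit was not always enough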;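 further: slope of raw intensity against log time taken from 70 to 1610 s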). To be noted: recombinant KvBeta, 4-cyanobenzaldehyde reduction, at 10 µM, stronger effect = higher value.
Voltage-gated potassium channel subunit beta-2 (Rattus norvegicus), sequence (P62483 whole entry, looked up): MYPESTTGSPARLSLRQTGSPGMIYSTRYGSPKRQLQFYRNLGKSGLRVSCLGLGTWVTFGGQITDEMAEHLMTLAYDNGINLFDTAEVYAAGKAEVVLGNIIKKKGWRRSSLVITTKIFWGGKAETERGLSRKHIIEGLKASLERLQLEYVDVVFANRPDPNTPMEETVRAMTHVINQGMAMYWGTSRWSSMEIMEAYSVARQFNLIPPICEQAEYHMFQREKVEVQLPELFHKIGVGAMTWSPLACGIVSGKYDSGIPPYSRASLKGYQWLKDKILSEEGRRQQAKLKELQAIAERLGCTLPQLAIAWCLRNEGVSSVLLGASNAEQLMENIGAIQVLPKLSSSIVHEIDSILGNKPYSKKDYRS
The target is the same in assay [5]. Put plainly: enhancers of rat Kvbeta2 NADPH turnover – biochemical, NADPH fluorescence, primary screen (AID 623).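 Further: fluorescence intensity change per second fitted from 20 to 320 s.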 To be noted: Recombinant KvBeta, NADPH fluorescence decrease slope, 10 min; at 10 µM; stronger effect = lower value.
Assay [6] concerns the target Alpha-2C adrenergic receptor (Homo sapiens) (UniProt P18825). As to the kind of experiment: compounds altering alpha2C-coupled GIRK flux – cell-based, HEK293 alpha2C/GIRK1/2, thallium flux, primary screen (AID 624;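 active means fluorescence slope after compound addition differing from the mean of all screened samples at 99.7% confidence, in either direction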;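 further: slope of fluorescence ratio to pre-addition baseline per second over 15 to 24 s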). To be noted: thallium flux BTC fluorescence, at 10 µM, actives lie on both sides.
Assay [7] in a line: blockers of RIG-like receptor reporter activation – cell-based, Sendai virus stimulus, luciferase, 10K MLSCN set, TLR/RLR signaling modifier project, primary screen (AID 602276;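 active means inhibition at or above 50% at 10 µM; inactive means inhibition below 50%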;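 further: firefly luciferase from ISG56 promoter only with Renilla not read in this screen; 0% = Sendai virus plus DMSO and 100% = medium plus DMSO without virus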). To be noted: HEK293 RL24 IRF3 luciferase reporter, at 10 µM, stronger effect = higher value. (Reporter assays use an easily measured gene product as a stand-in for the process of interest.)
Assay [8] in a line: TLR3 IRF3 reporter activation blockers – cell-based, poly I:C stimulus, luciferase, 10K MLSCN set, primary screen (AID 602277;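 active means inhibition of the reporter signal at or above 50%; inactive means inhibition below 50%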). Conditions: HEK293-TLR3 RL24 IRF3 luciferase reporter, at 10 µM, stronger effect = higher value.

Alpha-2C adrenergic receptor (Homo sapiens), sequence (P18825 whole entry, looked up): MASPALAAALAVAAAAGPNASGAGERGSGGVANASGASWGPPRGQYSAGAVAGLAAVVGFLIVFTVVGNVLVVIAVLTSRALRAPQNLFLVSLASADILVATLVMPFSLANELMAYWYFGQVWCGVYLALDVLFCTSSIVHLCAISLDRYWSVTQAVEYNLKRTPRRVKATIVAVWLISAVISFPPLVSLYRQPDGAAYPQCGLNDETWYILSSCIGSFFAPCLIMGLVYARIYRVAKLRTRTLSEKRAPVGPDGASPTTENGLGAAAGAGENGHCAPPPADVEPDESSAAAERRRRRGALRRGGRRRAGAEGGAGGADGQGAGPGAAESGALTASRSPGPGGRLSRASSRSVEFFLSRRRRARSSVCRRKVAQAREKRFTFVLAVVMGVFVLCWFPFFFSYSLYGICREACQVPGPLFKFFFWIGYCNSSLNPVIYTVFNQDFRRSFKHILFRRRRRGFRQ

As to `O=C(NCc1ccc2c(c1)OCO2)C1CCCN(S(=O)(=O)c2cccnc2)C1` (centres undefined), the cell count in assay [1] was determined as 584. Besides, the inhibition in assay [1] is 7.6% (inactive); in assay [3] it was -65.3% (inactive); in assay [7], 8.73% (inactive); in assay [8], 23.4% (inactive). For the same compound, the inhibition of aggregation in assay [2] was -1.4% (inactive). The nuclei count in assay [2] was determined as 96.3%; in assay [3], 119%. Further, the fluorescence slope in assay [4] was -0.575 (inactive). In addition, in assay [5], the NADPH fluorescence slope is -2.7e-05 (inactive). The slope in assay [6] was 0.00636 (inactive).

For the compound `COCCN(CCOC)Cc1c(C)[nH]c2ccccc2c1=O`, in assay [1], the cell count came out at 398. Also, the inhibition was 6.8% (inactive) in assay [1], 1.8% (inactive) in assay [3], 3.05% (inactive) in assay [7] and 24.8% (inactive) in assay [8]. Also, in assay [2], the inhibition of aggregation was 12.7% (inactive). In addition, the nuclei count in assay [2] came to 93.3%; in assay [3] it was 104%. The fluorescence slope in assay [4] was -0.351 (inactive). The NADPH fluorescence slope in assay [5] was -1.7e-05 (inactive). Moreover, the slope in assay [6] is 0.00544 (inactive).

Turning to `COc1ccc(OC)c(C(C)NC=O)c1` (centres undefined), the cell count in assay [1] was 438. In addition, the inhibition is 3% (inactive) in assay [1], -56.8% (inactive) in assay [3], 0.449% (inactive) in assay [7] and 23.1% (inactive) in assay [8]. Also, the inhibition of aggregation in assay [2] is 14.2% (inactive). Further, the nuclei count in assay [2] and in assay [3] was 108% each time. For the same compound, the fluorescence slope in assay [4] is -0.449 (inactive). Also, the NADPH fluorescence slope in assay [5] was 1.3e-05 (inactive). Also, the slope in assay [6] is 0.00556 (inactive).

On to `Clc1ccc2nc(N3CCCCC3)[nH]c2c1`, for which, in assay [1], the cell count was determined as 706. Further, the inhibition was 5.6% (inactive) in assay [1], -82.5% (inactive) in assay [3], -26% (inactive) in assay [7] and -98.5% (inactive) in assay [8]. Besides, the inhibition of aggregation in assay [2] is 11.3% (inactive). The nuclei count stood at 98.7% in assay [2] and 102% in assay [3]. Besides, the fluorescence slope in assay [4] was -0.446 (inactive). Also, the NADPH fluorescence slope in assay [5] was -6.8e-05 (inactive). Besides, the slope in assay [6] is 0.00544 (inactive).

In the case of `CC1=CCC2C(=O)N(c3nc(C)cc(C)n3)C(=O)C2C1` (centres undefined), the cell count in assay [1] turned out to be 332. In addition, the inhibition in assay [1] is 4.2% (inactive); in assay [3] it was -124% (inactive); in assay [7], 12.7% (inactive); in assay [8], 21.2% (inactive). For the same compound, in assay [2], the inhibition of aggregation was 9% (inactive). The nuclei count in assay [2] turned out to be 85.6%; in assay [3], 105%. In addition, the fluorescence slope in assay [4] is -0.53 (inactive). Also, the NADPH fluorescence slope in assay [5] is -7.2e-05 (inactive). Besides, the slope in assay [6] was 0.00507 (inactive).

As for `Cc1nn(C)c(C)c1CNC(=O)c1cc2n(n1)C(C(F)(F)F)CC(c1cccs1)N2` (centres undefined), in assay [1], the cell count amounted to 565. Further, the inhibition in assay [1] is 1.9% (inactive); in assay [3], -65% (inactive); in assay [7], -2.09% (inactive); in assay [8] it was -24.4% (inactive). Also, the inhibition of aggregation in assay [2] is -16.5% (inactive). Moreover, the nuclei count is 95.1% in assay [2] and 115% in assay [3]. Also, the fluorescence slope in assay [4] was -0.583 (inactive). Further, in assay [5], the NADPH fluorescence slope is -6.9e-05 (inactive). Besides, in assay [6], the slope is 0.00578 (inactive).

For the compound `CCOC(=O)c1ccccc1NC(=O)c1cccnc1`, the cell count in assay [1] was 381. Further, the inhibition is 5.5% (inactive) in assay [1], -167% (inactive) in assay [3], -0.374% (inactive) in assay [7] and 10.8% (inactive) in assay [8]. Besides, in assay [2], the inhibition of aggregation is -28.4% (inactive). Further, the nuclei count was found to be 117% in assay [2] and 135% in assay [3]. For the same compound, the fluorescence slope in assay [4] is -0.504 (inactive). Also, in assay [5], the NADPH fluorescence slope was 2.4e-05 (inactive). Also, in assay [6], the slope was 0.00744 (inactive).

Turning to `COc1ccc(NC(=O)CC2Sc3ncnn3C2=O)cc1` (centres undefined), in assay [1], the cell count is 632. Also, the inhibition in assay [1] is -5% (inactive); in assay [3], -65.3% (inactive); in assay [7], 8.74% (inactive); in assay [8], 16.8% (inactive). Moreover, the inhibition of aggregation in assay [2] is -9.2% (inactive). For the same compound, the nuclei count is 128% in assay [2] and 126% in assay [3]. Moreover, the fluorescence slope in assay [4] is -0.567 (inactive). Also, the NADPH fluorescence slope in assay [5] was -4e-05 (inactive). Also, in assay [6], the slope is 0.0059 (inactive).

Consider `Cc1ccccc1OCCn1c(=O)oc2ccccc21`, for which the cell count in assay [1] stood at 316. The inhibition in assay [1] was -4.7% (inactive); in assay [3], -43.9% (inactive); in assay [7], 5.52% (inactive); in assay [8] it was -6.56% (inactive). Moreover, in assay [2], the inhibition of aggregation is -1.9% (inactive). In addition, the results for the nuclei count in assay [2] and in assay [3] were 144% and 128%, respectively. In addition, the fluorescence slope in assay [4] is -0.353 (inactive). The NADPH fluorescence slope in assay [5] was -8e-06 (inactive). For the same compound, in assay [6], the slope was 0.00518 (inactive).

For the compound `CCC1(c2ccc(F)cc2)NC(=O)N(CC(=O)c2ccc[nH]2)C1=O` (centres undefined), the cell count in assay [1] was found to be 556. Besides, the inhibition in assay [1] was -20.6% (inactive); in assay [3], -36.7% (inactive); in assay [7] it was 4.26% (inactive); in assay [8], 27% (inactive). Also, the inhibition of aggregation in assay [2] was 6.8% (inactive). In addition, the nuclei count in assay [2] is 99.9%; in assay [3], 114%. In addition, the fluorescence slope in assay [4] is -0.419 (inactive). For the same compound, the NADPH fluorescence slope in assay [5] is -4.1e-05 (inactive). The slope in assay [6] was 0.00348 (inactive).

For the compound `N#CCC(=O)N1CCn2c1nc1ccccc12`, the cell count in assay [1] was determined as 301. The inhibition was -3.4% (inactive) in assay [1], -16.4% (inactive) in assay [3], 11.2% (inactive) in assay [7] and 24.2% (inactive) in assay [8]. The inhibition of aggregation in assay [2] was -20.8% (inactive). The nuclei count is 94.4% in assay [2] and 101% in assay [3]. Besides, the fluorescence slope in assay [4] was -0.492 (inactive). The NADPH fluorescence slope in assay [5] is -3.8e-05 (inactive). Moreover, the slope in assay [6] was 0.00588 (inactive).

Take `O=c1[nH]c(N2CCCCC2)nc2c1CCCC2`: in assay [1], the cell count is 581. Further, the inhibition is 0.9% (inactive) in assay [1], 9.4% (inactive) in assay [3], 17% (inactive) in assay [7] and 12.8% (inactive) in assay [8]. Besides, in assay [2], the inhibition of aggregation is 5.9% (inactive). Also, the nuclei count is 107% in assay [2] and 102% in assay [3]. Further, the fluorescence slope in assay [4] was -0.265 (inactive). The NADPH fluorescence slope in assay [5] is -2.4e-05 (inactive). Besides, the slope in assay [6] is 0.00576 (inactive).

As for `CCOC(=O)CSc1nc2c(c(-c3ccc(C)o3)c1C#N)CCCC2`, the cell count in assay [1] stood at 430. The inhibition in assay [1] was -4.4% (inactive); in assay [3] it was -63.3% (inactive); in assay [7], 10.2% (inactive); in assay [8], 18.3% (inactive). In addition, the inhibition of aggregation in assay [2] was -20.4% (inactive). Moreover, the nuclei count in assay [2] was determined as 100%; in assay [3], 128%. Also, the fluorescence slope in assay [4] is -0.447 (inactive). The NADPH fluorescence slope in assay [5] was -9.4e-05 (inactive). Further, the slope in assay [6] is 0.00861 (inactive).

With `COc1ccccc1-n1c(=O)[nH]c2c(C(N)=O)nc(CC(C)C)nc21`, the cell count in assay [1] turned out to be 809. Further, the inhibition was -0.5% (inactive) in assay [1], 2.2% (inactive) in assay [3], 13% (inactive) in assay [7] and 32.3% (inactive) in assay [8]. Besides, the inhibition of aggregation in assay [2] is -23.3% (inactive). Besides, the nuclei count in assay [2] is 105%; in assay [3] it was 117%. In assay [4], the fluorescence slope is -0.58 (inactive). Besides, in assay [5], the NADPH fluorescence slope was -3e-05 (inactive). Moreover, the slope in assay [6] was 0.00821 (inactive).
